# In paper PMC7862700, “An all-to-all approach to the identification of sequence-specific readers for epigenetic DNA modifications on cytosine”:
# Experiments:
# Test in all cases: DAPPL (digital affinity profiling via proximity ligation, sequencing); 10 mM Tris-HCl pH 7.5, 50 mM NaCl, 1 mM DTT, 4% glycerol, room temperature, 30 min; GST-TFs on glutathione beads, 16-mer random dsDNA library, 0.1% formaldehyde crosslink after washing; high values mean tight binding
# FEV = target: T1, FEV (Homo sapiens, UniProt Q99581 1-238); details: protein: recombinant; tags: N-terminal GST; dsDNA, one strand shown
# T1 sequence: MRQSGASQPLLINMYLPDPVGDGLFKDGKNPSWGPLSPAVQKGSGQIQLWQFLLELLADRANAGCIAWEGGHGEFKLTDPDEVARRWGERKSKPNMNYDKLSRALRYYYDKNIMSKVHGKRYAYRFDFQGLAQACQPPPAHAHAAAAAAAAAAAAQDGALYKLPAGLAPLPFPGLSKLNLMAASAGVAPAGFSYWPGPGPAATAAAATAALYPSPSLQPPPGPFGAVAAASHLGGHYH
# Procedure, shortened: (§1)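 Yeast served to express human transcription factors as GST fusions, which were then captured on glutathione beads and labelled with DNA barcodes. Pooled with a tag-only sample, they were incubated with 200 nmole of a 16-mer random double-stranded DNA library for 30 min at room temperature in Tris/NaCl/DTT/glycerol buffer, washed, crosslinked with 0.1% formaldehyde, ligated by proximity, amplified by PCR and sequenced. Dividing each hexamer's read frequency for a factor by its frequency for the tag-only sample gives the binding signal.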
# ETV5 = ETV5 (Homo sapiens, UniProt P41161 1-510); details: protein: recombinant; tags: N-terminal GST; dsDNA, one strand shown
# ETV5, sequence (P41161 whole entry): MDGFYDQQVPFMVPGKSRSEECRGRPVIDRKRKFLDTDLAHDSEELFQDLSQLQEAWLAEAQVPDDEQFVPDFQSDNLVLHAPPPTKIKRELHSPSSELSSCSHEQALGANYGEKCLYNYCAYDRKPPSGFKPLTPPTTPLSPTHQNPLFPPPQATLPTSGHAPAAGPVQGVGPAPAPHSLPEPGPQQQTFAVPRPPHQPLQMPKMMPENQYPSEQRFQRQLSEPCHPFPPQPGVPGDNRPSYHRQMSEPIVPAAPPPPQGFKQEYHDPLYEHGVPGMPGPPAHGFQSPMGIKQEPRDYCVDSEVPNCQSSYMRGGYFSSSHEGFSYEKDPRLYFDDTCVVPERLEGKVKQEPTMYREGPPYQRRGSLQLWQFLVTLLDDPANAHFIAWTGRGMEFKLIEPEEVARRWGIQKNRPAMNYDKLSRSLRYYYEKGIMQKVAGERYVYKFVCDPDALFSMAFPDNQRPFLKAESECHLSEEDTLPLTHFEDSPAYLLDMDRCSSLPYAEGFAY
# Procedure, shortened: as §1
# HSF1 = HSF1 (Homo sapiens, UniProt Q00613 1-529); details: protein: recombinant; tags: N-terminal GST; chain copies: 3; dsDNA, one strand shown
# HSF1, sequence (Q00613 whole entry): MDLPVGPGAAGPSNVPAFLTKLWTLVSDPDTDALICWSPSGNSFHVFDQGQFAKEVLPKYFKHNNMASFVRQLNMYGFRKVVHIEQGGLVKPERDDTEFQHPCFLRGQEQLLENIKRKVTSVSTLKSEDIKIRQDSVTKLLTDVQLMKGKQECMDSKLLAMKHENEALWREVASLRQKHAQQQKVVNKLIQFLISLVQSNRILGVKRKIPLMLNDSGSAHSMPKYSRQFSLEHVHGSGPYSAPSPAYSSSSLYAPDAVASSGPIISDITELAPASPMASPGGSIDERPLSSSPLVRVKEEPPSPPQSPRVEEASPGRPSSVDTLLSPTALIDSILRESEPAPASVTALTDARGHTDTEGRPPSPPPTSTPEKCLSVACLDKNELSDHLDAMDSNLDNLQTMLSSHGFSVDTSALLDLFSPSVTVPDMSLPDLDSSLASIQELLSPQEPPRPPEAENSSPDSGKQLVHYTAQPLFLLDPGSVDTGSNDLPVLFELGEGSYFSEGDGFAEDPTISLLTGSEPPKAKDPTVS
# Procedure, shortened: as §1
# SPIC = target: T2, SPIC (Homo sapiens, UniProt Q8N5J4 1-248); details: protein: recombinant; tags: N-terminal GST; dsDNA, one strand shown
# T2 sequence: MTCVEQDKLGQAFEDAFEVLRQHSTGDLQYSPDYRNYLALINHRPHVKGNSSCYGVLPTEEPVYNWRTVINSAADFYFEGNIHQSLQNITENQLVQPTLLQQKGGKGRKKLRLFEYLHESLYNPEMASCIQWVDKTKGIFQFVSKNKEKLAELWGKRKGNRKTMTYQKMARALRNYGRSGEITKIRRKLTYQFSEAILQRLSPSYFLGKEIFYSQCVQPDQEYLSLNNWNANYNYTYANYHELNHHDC
# Procedure, shortened: as §1
# ELF4 = ELF4 (Homo sapiens, UniProt Q99607 1-663); details: protein: recombinant; tags: N-terminal GST; dsDNA, one strand shown
# ELF4, sequence (Q99607 whole entry): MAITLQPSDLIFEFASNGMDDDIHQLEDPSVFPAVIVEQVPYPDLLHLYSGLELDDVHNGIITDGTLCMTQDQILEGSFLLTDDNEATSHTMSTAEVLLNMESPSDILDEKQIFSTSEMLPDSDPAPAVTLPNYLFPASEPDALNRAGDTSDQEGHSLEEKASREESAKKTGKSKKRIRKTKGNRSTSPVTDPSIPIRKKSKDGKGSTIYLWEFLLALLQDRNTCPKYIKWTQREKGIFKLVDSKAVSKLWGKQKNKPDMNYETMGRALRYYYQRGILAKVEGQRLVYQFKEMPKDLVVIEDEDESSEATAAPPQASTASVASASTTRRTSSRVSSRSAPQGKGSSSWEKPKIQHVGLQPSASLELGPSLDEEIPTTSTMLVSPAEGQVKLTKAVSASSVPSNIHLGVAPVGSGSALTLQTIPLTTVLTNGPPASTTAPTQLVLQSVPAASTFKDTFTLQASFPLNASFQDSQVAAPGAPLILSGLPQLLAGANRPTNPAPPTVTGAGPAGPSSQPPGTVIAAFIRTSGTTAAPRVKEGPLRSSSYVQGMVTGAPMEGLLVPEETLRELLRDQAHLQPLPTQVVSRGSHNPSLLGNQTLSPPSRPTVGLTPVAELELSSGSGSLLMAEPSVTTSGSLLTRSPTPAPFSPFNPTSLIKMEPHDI
# Procedure, shortened: as §1
# ELK4 = target: T3, ELK4 (Homo sapiens, UniProt P28324-2 1-405); details: protein: recombinant; tags: N-terminal GST; dsDNA, one strand shown
# T3 sequence: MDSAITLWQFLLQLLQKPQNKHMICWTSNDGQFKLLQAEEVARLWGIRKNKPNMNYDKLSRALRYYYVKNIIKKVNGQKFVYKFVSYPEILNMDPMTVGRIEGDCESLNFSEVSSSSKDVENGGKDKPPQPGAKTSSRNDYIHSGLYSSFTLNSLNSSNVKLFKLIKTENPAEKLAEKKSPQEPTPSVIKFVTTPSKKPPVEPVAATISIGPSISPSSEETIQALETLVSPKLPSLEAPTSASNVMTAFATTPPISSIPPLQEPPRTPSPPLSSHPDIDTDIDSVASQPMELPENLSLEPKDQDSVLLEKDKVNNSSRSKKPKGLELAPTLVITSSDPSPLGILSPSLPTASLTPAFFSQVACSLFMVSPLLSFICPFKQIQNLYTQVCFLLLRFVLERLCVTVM
# Procedure, shortened: as §1
# ETV2 = target: T4, ETV2 (Homo sapiens, UniProt O00321 1-342); details: protein: recombinant; tags: N-terminal GST; dsDNA, one strand shown
# T4 sequence: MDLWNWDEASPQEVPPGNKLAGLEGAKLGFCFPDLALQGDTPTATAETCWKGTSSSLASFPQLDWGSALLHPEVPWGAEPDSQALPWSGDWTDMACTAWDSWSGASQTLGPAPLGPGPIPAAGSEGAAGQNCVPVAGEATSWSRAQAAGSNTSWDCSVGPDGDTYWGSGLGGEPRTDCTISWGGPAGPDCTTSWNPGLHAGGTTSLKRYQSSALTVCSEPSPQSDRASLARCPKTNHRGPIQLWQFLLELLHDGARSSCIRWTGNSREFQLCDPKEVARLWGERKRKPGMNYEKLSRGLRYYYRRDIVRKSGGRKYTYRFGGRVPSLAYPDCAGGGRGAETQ
# Procedure, shortened: as §1
# ELF3 = target: T5, ELF3 (Homo sapiens, UniProt P78545 1-371); details: protein: recombinant; tags: N-terminal GST; dsDNA, one strand shown
# T5 sequence: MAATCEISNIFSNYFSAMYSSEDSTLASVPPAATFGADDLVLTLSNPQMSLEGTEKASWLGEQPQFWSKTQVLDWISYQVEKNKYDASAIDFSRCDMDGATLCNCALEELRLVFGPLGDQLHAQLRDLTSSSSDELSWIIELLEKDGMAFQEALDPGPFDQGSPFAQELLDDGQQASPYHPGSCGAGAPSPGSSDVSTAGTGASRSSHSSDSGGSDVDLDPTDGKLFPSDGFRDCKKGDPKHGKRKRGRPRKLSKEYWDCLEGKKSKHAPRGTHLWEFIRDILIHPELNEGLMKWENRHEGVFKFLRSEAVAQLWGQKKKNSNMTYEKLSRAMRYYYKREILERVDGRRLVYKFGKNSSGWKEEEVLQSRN
# Procedure, shortened: as §1
# CRX = CRX (Homo sapiens, UniProt O43186 1-299); details: protein: recombinant; tags: N-terminal GST; dsDNA, one strand shown
# CRX, sequence (O43186 whole entry): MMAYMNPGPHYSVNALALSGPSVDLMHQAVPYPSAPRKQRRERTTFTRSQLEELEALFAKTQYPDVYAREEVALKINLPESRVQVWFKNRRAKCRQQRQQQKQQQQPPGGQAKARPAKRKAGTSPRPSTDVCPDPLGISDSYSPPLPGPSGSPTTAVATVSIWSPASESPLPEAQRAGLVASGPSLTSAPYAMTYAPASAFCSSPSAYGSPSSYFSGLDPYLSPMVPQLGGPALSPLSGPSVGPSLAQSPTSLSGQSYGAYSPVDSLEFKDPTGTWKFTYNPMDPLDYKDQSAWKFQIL
# Procedure, shortened: as §1
# ETV1 = ETV1 (Homo sapiens, UniProt P50549 1-477); details: protein: recombinant; tags: N-terminal GST; dsDNA, one strand shown
# ETV1, sequence (P50549 whole entry): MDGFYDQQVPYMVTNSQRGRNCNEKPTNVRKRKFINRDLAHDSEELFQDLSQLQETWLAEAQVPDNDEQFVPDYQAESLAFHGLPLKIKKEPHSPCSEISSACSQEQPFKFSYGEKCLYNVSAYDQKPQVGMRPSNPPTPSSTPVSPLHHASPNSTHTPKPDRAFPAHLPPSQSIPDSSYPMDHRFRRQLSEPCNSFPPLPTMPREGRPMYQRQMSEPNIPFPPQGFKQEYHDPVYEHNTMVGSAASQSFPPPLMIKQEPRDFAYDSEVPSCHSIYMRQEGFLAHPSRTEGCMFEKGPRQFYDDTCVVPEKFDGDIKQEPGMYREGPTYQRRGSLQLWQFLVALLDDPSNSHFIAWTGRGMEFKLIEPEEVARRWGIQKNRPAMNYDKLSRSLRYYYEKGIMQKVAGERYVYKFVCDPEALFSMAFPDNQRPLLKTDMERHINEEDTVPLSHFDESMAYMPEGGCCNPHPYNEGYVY
# Procedure, shortened: as §1
# ERF = target: T6, ERF (Homo sapiens, UniProt P50548 1-548); details: protein: recombinant; tags: N-terminal GST; dsDNA, one strand shown
# T6 sequence: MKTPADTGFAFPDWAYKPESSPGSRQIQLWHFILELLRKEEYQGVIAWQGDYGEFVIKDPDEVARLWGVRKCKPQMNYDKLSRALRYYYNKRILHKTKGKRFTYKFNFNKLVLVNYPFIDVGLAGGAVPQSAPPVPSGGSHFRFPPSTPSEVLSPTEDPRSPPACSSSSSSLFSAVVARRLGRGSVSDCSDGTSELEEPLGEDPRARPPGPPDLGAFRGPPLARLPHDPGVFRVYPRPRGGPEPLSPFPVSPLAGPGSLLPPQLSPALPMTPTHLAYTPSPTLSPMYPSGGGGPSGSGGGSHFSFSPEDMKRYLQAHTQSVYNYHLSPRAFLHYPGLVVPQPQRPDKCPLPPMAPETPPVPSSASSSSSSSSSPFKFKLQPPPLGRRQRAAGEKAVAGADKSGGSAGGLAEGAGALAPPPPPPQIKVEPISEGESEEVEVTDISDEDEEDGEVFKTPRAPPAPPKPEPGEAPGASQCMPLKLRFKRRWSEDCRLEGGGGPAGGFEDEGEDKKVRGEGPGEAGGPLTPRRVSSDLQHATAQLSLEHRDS
# Procedure, shortened: as §1
# ETV3L = target: T7, ETV3L (Homo sapiens, UniProt Q6ZN32 1-361); details: protein: recombinant; tags: N-terminal GST; dsDNA, one strand shown
# T7 sequence: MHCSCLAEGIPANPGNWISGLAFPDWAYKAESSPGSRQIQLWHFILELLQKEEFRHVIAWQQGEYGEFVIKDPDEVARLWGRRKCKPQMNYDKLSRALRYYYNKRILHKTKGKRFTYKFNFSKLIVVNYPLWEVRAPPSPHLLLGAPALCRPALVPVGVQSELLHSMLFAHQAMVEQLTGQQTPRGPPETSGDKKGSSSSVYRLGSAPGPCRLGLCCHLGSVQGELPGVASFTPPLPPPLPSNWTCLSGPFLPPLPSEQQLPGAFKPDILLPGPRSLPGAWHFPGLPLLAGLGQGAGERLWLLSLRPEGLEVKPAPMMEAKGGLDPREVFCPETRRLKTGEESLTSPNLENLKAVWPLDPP
# Procedure, shortened: as §1
# ETS2 = target: T8, ETS2 (Homo sapiens, UniProt P15036 1-469); details: protein: recombinant; tags: N-terminal GST; dsDNA, one strand shown
# T8 sequence: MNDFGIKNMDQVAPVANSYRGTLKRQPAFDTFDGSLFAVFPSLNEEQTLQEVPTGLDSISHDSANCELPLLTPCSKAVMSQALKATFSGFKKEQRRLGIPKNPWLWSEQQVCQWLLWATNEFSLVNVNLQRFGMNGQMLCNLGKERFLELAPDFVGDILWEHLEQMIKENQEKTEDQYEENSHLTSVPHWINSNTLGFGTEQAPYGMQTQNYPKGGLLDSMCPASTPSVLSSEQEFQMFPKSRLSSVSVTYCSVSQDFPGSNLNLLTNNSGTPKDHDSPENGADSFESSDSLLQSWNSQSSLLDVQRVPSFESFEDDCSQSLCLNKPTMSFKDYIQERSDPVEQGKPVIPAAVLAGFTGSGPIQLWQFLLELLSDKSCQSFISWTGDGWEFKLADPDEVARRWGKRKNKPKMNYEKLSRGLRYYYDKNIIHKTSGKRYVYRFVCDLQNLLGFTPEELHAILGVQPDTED
# Procedure, shortened: as §1
# ETV7 = target: T9, ETV7 (Homo sapiens, UniProt Q9Y603 1-341); details: protein: recombinant; tags: N-terminal GST; dsDNA, one strand shown
# T9 sequence: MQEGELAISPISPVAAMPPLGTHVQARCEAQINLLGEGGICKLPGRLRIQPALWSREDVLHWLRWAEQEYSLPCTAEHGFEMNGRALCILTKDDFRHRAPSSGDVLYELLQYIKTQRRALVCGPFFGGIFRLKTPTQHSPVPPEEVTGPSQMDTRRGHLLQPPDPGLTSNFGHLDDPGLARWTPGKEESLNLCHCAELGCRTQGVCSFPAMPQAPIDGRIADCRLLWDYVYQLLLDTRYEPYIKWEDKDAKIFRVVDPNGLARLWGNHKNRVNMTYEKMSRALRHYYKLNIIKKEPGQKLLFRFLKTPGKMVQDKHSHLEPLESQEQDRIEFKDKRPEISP
# Procedure, shortened: as §1
# ELF5 = target: T10, ELF5 (Homo sapiens, UniProt Q9UKW6-2 1-255); details: protein: recombinant; tags: N-terminal GST; dsDNA, one strand shown
# T10 sequence: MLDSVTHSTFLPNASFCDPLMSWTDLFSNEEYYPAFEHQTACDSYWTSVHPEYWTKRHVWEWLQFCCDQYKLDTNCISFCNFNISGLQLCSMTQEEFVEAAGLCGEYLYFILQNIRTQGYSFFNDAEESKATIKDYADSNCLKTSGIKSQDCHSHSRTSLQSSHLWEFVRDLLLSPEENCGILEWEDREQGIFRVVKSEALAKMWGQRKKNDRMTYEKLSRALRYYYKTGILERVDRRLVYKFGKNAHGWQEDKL
# Procedure, shortened: as §1
# ETV3 = target: T11, ETV3 (Homo sapiens, UniProt P41162-2 1-143); details: protein: recombinant; tags: N-terminal GST; dsDNA, one strand shown
# T11 sequence: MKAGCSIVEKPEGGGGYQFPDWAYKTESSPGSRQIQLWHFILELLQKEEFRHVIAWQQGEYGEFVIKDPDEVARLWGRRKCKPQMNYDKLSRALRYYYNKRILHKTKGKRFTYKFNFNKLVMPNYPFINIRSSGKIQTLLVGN
# Procedure, shortened: as §1
# ETV6 = ETV6 (Homo sapiens, UniProt P41212 1-452); details: protein: recombinant; tags: N-terminal GST; dsDNA, one strand shown
# ETV6, sequence (P41212 whole entry): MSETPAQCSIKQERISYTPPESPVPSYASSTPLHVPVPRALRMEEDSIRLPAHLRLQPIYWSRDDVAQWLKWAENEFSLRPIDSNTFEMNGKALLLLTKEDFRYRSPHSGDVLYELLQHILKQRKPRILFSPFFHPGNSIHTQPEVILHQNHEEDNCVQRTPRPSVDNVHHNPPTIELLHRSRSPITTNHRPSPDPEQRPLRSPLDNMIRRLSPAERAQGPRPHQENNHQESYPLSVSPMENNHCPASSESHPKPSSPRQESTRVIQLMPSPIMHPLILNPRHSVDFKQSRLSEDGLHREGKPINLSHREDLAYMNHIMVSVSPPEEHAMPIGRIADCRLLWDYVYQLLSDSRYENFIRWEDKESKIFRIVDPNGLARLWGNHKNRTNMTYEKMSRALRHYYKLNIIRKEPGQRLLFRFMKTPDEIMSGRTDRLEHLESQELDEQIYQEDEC
# Procedure, shortened: as §1
sequence,measurement,setting,value
AAGCTG,binding signal,FEV,"1.14 fold enrichment (6-mer frequency, TF over GST control)"
same,binding signal,ETV5,"1.08 fold enrichment (6-mer frequency, TF over GST control)"
same,binding signal,HSF1,"1.25 fold enrichment (6-mer frequency, TF over GST control)"
same,binding signal,SPIC,"1.08 fold enrichment (6-mer frequency, TF over GST control)"
same,binding signal,ELF4,"1.08 fold enrichment (6-mer frequency, TF over GST control)"
same,binding signal,ELK4,"1.19 fold enrichment (6-mer frequency, TF over GST control)"
same,binding signal,ETV2,"1.17 fold enrichment (6-mer frequency, TF over GST control)"
same,binding signal,ELF3,"1.28 fold enrichment (6-mer frequency, TF over GST control)"
same,binding signal,CRX,"1.59 fold enrichment (6-mer frequency, TF over GST control)"
same,binding signal,ETV1,"1.12 fold enrichment (6-mer frequency, TF over GST control)"
same,binding signal,ERF,"1.18 fold enrichment (6-mer frequency, TF over GST control)"
same,binding signal,ETV3L,"1.05 fold enrichment (6-mer frequency, TF over GST control)"
same,binding signal,ETS2,"1.13 fold enrichment (6-mer frequency, TF over GST control)"
same,binding signal,ETV7,"1.18 fold enrichment (6-mer frequency, TF over GST control)"
same,binding signal,ELF5,"1.11 fold enrichment (6-mer frequency, TF over GST control)"
same,binding signal,ETV3,"1.24 fold enrichment (6-mer frequency, TF over GST control)"
same,binding signal,ETV6,"1.08 fold enrichment (6-mer frequency, TF over GST control)"
